Results published in PubChem BioAssay (NCI).
About 83,000 compounds went through this panel and 20% of them were active in at least one assay; those are over-represented in the sample as a whole.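 Step 1: grow cells in 96-well plates. Step 2: add test compound at a single concentration. Step 3: incubate 48 h. Step 4: record percent growth.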 Activity calls are given as the source filed them. The calls were made as follows: active = growth percent below 10; inactive = the rest.

Columns and labels:
Experiment in all cases: NCI-60 one-dose screen, 48 h (100 = growth as untreated, 0 = no growth, -100 = all killed)
DU-145 prostate = details: 10 µM unless noted
K-562 leukemia = details: 10 µM unless noted
MALME-3M melanoma = details: 10 µM unless noted
RXF 393 renal = details: 10 µM unless noted
SF-295 CNS = details: 10 µM unless noted
UACC-257 melanoma = details: 10 µM unless noted
HCT-15 colon = details: 10 µM
HT29 colon = details: 10 µM unless noted
SNB-75 CNS = details: 10 µM unless noted
SNB-19 CNS = details: 10 µM unless noted
PC-3 prostate = details: 10 µM unless noted
SK-MEL-5 melanoma = details: 10 µM unless noted
LOX IMVI melanoma = details: 10 µM unless noted
CAKI-1 renal = details: 10 µM unless noted
A498 renal = details: 10 µM unless noted
HL-60(TB) leukemia = details: 10 µM unless noted
MOLT-4 leukemia = details: 10 µM
T-47D breast = details: 10 µM unless noted
BT-549 breast = details: 10 µM
HCC-2998 colon = details: 10 µM unless noted

Measured: growth

C=CCN1C(=O)C(CC)(CCC(C)C)C(=O)NC1=S (stereo not drawn)
inactive: DU-145 prostate 105% | K-562 leukemia 99.8% | MALME-3M melanoma 96.1% | RXF 393 renal 107% | SF-295 CNS 88.7% | UACC-257 melanoma 89.5% | HCT-15 colon 105% | HT29 colon 103% | SNB-75 CNS 96.8% | SNB-19 CNS 100% | PC-3 prostate 91.7% | SK-MEL-5 melanoma 105% | LOX IMVI melanoma 109% | CAKI-1 renal 97.7% | A498 renal 112% | HL-60(TB) leukemia 101% | MOLT-4 leukemia 96.6% | T-47D breast 113% | BT-549 breast 106% | HCC-2998 colon 124%

CC(/C=N/N=C(N)N)=N\N=C(N)N
active: HCC-2998 colon -62.9%
inactive: DU-145 prostate 65.5% | K-562 leukemia 56.1% | MALME-3M melanoma 126% | SF-295 CNS 85.5% | HCT-15 colon 100% | HT29 colon 65.9% | SNB-75 CNS 63.7% | SNB-19 CNS 78.1% | PC-3 prostate 101% | SK-MEL-5 melanoma 137% | LOX IMVI melanoma 67% | CAKI-1 renal 57.7% | A498 renal 83.9% | HL-60(TB) leukemia 77.6% | MOLT-4 leukemia 98.6% | T-47D breast 40.8%

COC(=O)C1CC2c3ccccc3C1c1ccccc12 (stereo not drawn)
inactive: DU-145 prostate 119% | K-562 leukemia 102% | MALME-3M melanoma 90.6% | RXF 393 renal 94.6% | SF-295 CNS 87.3% | UACC-257 melanoma 97.8% | HCT-15 colon 91.2% | HT29 colon 106% | SNB-19 CNS 117% | PC-3 prostate 66.4% | SK-MEL-5 melanoma 94% | LOX IMVI melanoma 94.7% | CAKI-1 renal 76.5% | A498 renal 98.4% | HL-60(TB) leukemia 108% | MOLT-4 leukemia 97.3% | T-47D breast 102% | BT-549 breast 120% | HCC-2998 colon 107%

C[CH2][Pb]([CH2]C)([CH2]C)[O]C(=O)COC
active: K-562 leukemia 0.215% | RXF 393 renal -8.73% | SF-295 CNS -58.5% | HCT-15 colon 8.99% | HT29 colon 0.481% | SK-MEL-5 melanoma -74.9% | LOX IMVI melanoma -20.8% | CAKI-1 renal -10.3% | A498 renal -3.55% | HL-60(TB) leukemia -50% | MOLT-4 leukemia -37.7% | BT-549 breast -18.8% | HCC-2998 colon -49.9%
inactive: DU-145 prostate 10.3% | MALME-3M melanoma 10.6% | PC-3 prostate 14.1% | T-47D breast 17.2%

Nc1ccc(N)c2c1Oc1ccccc1O2
inactive: DU-145 prostate 94.3% | K-562 leukemia 92.1% | MALME-3M melanoma 111% | SF-295 CNS 101% | UACC-257 melanoma 102% | HCT-15 colon 105% | HT29 colon 110% | SNB-75 CNS 108% | SNB-19 CNS 104% | PC-3 prostate 88% | SK-MEL-5 melanoma 72.6% | LOX IMVI melanoma 90.3% | CAKI-1 renal 84.3% | A498 renal 92.9% | HL-60(TB) leukemia 69.4% | MOLT-4 leukemia 81.6% | T-47D breast 98.1% | BT-549 breast 97.9% | HCC-2998 colon 108%

CNC(=O)Oc1ccccc1
inactive: DU-145 prostate 113% | K-562 leukemia 109% | MALME-3M melanoma 105% | RXF 393 renal 112% | UACC-257 melanoma 102% | HCT-15 colon 102% | HT29 colon 118% | SNB-75 CNS 80.7% | SNB-19 CNS 97% | PC-3 prostate 106% | SK-MEL-5 melanoma 97.1% | LOX IMVI melanoma 106% | CAKI-1 renal 113% | A498 renal 120% | HL-60(TB) leukemia 120% | MOLT-4 leukemia 106% | T-47D breast 133% | BT-549 breast 105% | HCC-2998 colon 119%

CCOc1cc(C=C(C#N)C#N)cc(Br)c1O
inactive: DU-145 prostate 103% | K-562 leukemia 75.2% | MALME-3M melanoma 106% | RXF 393 renal 121% | SF-295 CNS 110% | UACC-257 melanoma 107% | HCT-15 colon 102% | HT29 colon 92.5% | SNB-75 CNS 83.5% | PC-3 prostate 98.4% | SK-MEL-5 melanoma 105% | LOX IMVI melanoma 97.1% | CAKI-1 renal 92.7% | A498 renal 96.4% | MOLT-4 leukemia 85.5% | T-47D breast 98.5% | BT-549 breast 99.1% | HCC-2998 colon 99.4%

COc1ccc(/C=C\c2cc(OC)c(OC)c(OC)c2)cc1N/C=C\C(=O)c1c[nH]c2ccccc12
active: DU-145 prostate 3.53% | SF-295 CNS -11.8% | HT29 colon -3.93% | SK-MEL-5 melanoma -53.9% | A498 renal -13.6% | HL-60(TB) leukemia -11.4% | BT-549 breast 6.79%
inactive: K-562 leukemia 13.7% | MALME-3M melanoma 57.8% | RXF 393 renal 29.2% | UACC-257 melanoma 78.2% | HCT-15 colon 12.5% | SNB-75 CNS 19.1% | SNB-19 CNS 38.6% | PC-3 prostate 10.4% | LOX IMVI melanoma 19.6% | MOLT-4 leukemia 14.4% | T-47D breast 81.7% | HCC-2998 colon 21.4%
